Assay outcomes (PubChem BioAssay)
Only some compounds are listed: those with a hit (about 7.1% of all), similar ones and a draw of the others.
Lassa entry: Lassa virus entry inhibition; Lassa virus pseudotyped entry inhibition, cell-based qHTS; Potency, µM (doses to about 49.2 µM), inactives show at the highest dose activity change, negative = inhibition, actives largely listed as inhibitors; 4.1% of 18,000 active
Marburg entry: blocks Marburg virus binding or cell entry; Marburg virus pseudotype entry/binding inhibition, cell-based; Potency, µM (top dose mostly 49.2 µM), inactives show at the top dose activity change, negative = inhibition, hits mostly inhibitors; 6.5% of 18,000 active
* = called active by the depositor; ? = inconclusive; . = no result shown; ! = not active in a repeat; [ ] = dose if it differs, or a comment. The call rests on the fitted dose curve; tested in HEK293 cells. On the % scale 0 is the no-effect control and ±100 the full control effect; potency means the concentration at half of the fitted maximal effect.

SMILES | Lassa entry | Marburg entry
O=C(NCC1Cc2cc(F)cc(-c3cnccn3)c2O1)c1cccc(-c2ccccc2F)c1 (centres undefined) | ? | -11%
COC(=O)C1=C2CCCO[C@H]2[C@@H]2[C@@H](C)[C@H](OC)c3ccccc3[C@@H]12 | -13%[8.59 µM] | 2%[8.59 µM]
COC(=O)C1=C(C(=O)OC)[C@@H]2N(CC=C(C)C)c3ccccc3[C@@]23CCC(=O)N(Cc2cccc(C(F)(F)F)c2)C3=N1 | 2%[8.59 µM] | -28%[8.59 µM]
Nc1cccc2c(N)cccc12 | -7%[107 µM] | 3%[107 µM]
C=CCOC(=O)C(C(C)=O)[C@@H](NC(=O)OC)c1cccc(F)c1 (some centres undefined) | -5%[8.59 µM] | 12%[8.59 µM]
C[C@@]12CC3CC(N)(C1)C[C@@](C)(C3)C2 | 1%[17.8 µM] | ?
COC(=O)[C@H](CC(C)C)N(Cc1ccc(Br)cc1)S(=O)(=O)CCl | 21% | -7%
O=[N+]([O-])c1ccc(F)c([N+](=O)[O-])c1 | -16% | -4%
O=C(c1ccc(F)cc1)C1CCN(CCn2c(=O)[nH]c3ccccc3c2=O)CC1 | -5% | ?
CN1CCC(OC(=O)C(Oc2ccc(Cl)cc2)Oc2ccc(Cl)cc2)CC1 | -26% | 6%
CCN1C(=O)NC(c2ccccc2)C(C(=O)OC)=C1C (centres undefined) | 4%[8.59 µM] | 7%[8.59 µM]
CC[C@@]12CCCN3CCc4c(n(c5ccccc45)[C@](O)(C(=O)OC)C1)[C@H]32 | -8% | ?
O=C(OC1Cc2c(O)cc(O)cc2OC1c1cc(O)c(O)c(O)c1)c1cc(O)c(O)c(O)c1 (centres undefined) | -1% | 8.9µM*
CC(C)[C@@]1(NC(=O)[C@@H]2C[C@@H]3c4cccc5[nH]cc(c45)C[C@H]3N(C)C2)O[C@@]2(O)[C@@H]3CCCN3C(=O)[C@H](Cc3ccccc3)N2C1=O | 35µM*! | 7.1µM*
COC(=O)C1=C(C)N(Cc2ccccc2)C(=NCCc2ccccn2)NC1c1cccc(F)c1 (centres undefined) | -8%[8.59 µM] | -21%[8.59 µM]
COc1cc2c(cc1OC)[C@H](C)NCC2 | 5%[17.8 µM] | -19%[17.8 µM]
CCOC(=O)C1=C(N)Oc2ccc(Br)cc2[C@@H]1[C@@H](C#N)C(=O)OCC | 20µM* | 24%
CN(C)CCOc1ccc(-c2nc(-c3ccc4c(c3)CCC4=NO)c(-c3ccncc3)[nH]2)cc1 | -95% | ?
O=C1N(CC2CC2)c2cccc(Br)c2[C@@]12O[C@H](COc1ccccc1)CC1=CCCC12 (some centres undefined) | -7%[8.59 µM] | ?
CCn1c(=O)[nH]c2ccccc21 | -2% | 8%
COCOc1cc(OC)ccc1C(=O)C=Cc1ccc([N+](=O)[O-])cc1 | . | -19%[8.59 µM]
CC(Oc1cc(-n2cnc3ccc(OCC4CCN(C)CC4)cc32)sc1C(N)=O)c1ccccc1C(F)(F)F (centres undefined) | . | 1.4µM*
CN(C)CCOC(c1ccccc1)c1ccccc1 (tested in a mixture with another compound) | -4% | -11%
CC1=C[C@@H](COCc2ccccc2)O[C@@]2(C1)C(=O)N(Cc1ccccc1C(F)(F)F)c1ccccc12 | 11%[8.59 µM] | 5%[8.59 µM]
CNCC(=O)N[C@@H](CCCN=C(N)N)C(=O)N[C@H](C(=O)N[C@@H](Cc1ccc(O)cc1)C(=O)N[C@H](C(=O)N[C@@H](Cc1cnc[nH]1)C(=O)N1CCC[C@H]1C(=O)N[C@@H](C)C(=O)O)C(C)C)C(C)C | -5% | 16%
SMILES | Lassa entry | Marburg entry
CCN1C(=NCCCOC(C)C)NC(c2ccccc2)C(C(=O)OC)=C1C (centres undefined) | 7%[8.59 µM] | -3%[8.59 µM]
COc1ccc2c(c1)CO[C@H]([C@H](O)CO)[C@H]2C=Cc1ccccc1 | . | -6%[8.59 µM]
CC[C@@H](C(=O)O)[C@@H]1O[C@@H]([C@@H](C)[C@H](O)[C@H](C)C(=O)[C@H](CC)[C@H]2O[C@]3(C=C[C@@H](O)[C@]4(CC[C@@](C)([C@H]5CC[C@](O)(CC)[C@H](C)O5)O4)O3)[C@H](C)C[C@@H]2C)[C@@H](C)C[C@@H]1C | 1µM* | 6.3µM*
Cc1c2c(c(O)c3c(O)cccc13)C(=O)O[C@H]2C1C(N(C)C)C(O)=C(C(N)=O)C(=O)[C@H]1O (some centres undefined) | -1% | 8.9µM*
CCCCc1oc2ccc(NS(C)(=O)=O)cc2c1C(=O)c1ccc(OCCCN(CCCC)CCCC)cc1 | 13µM* | 6.3µM*
Cc1ccnn1CC(=O)N1CCOc2c(cc(-c3csc4ccccc34)cc2OC2CCOC2)C1 (centres undefined) | -9% | -5%
O=c1[nH]c2ccccc2n1C1CCN(CCCC(c2ccc(F)cc2)c2ccc(F)cc2)CC1 | 25µM*! | 14µM*
CSc1ccc2c(c1)C(N1CCN(C)CC1)Cc1ccccc1S2 (centres undefined) | 22µM*! | 6.3µM*
COC(=O)C1=C(C)N(CC2CC2)C(=O)NC1c1ccc(Br)cc1 (centres undefined) | -8%[8.59 µM] | 77%[8.59 µM]
COc1cccc2c1C(=O)c1c(O)c3c(c(O)c1C2=O)C[C@@](O)(C(=O)CO)C[C@@H]3O[C@H]1C[C@H](N)[C@H](O[C@@H]2CCCCO2)[C@H](C)O1 | 1.1µM* | 1.3µM*
CNCC/C=C/c1cccnc1 | -23% | -4%
CCCC1COC(Cn2cncn2)(c2ccc(Cl)cc2Cl)O1 (centres undefined) | 13µM* | 11µM*
CC(C)ON(CC(=O)NO)S(=O)(=O)c1ccc(-c2ccccc2)cc1 | -26% | 13%
C=CCOC(=O)N[C@H](c1ccc2ccccc2c1)[C@H](C)C=CCC(=O)OC | . | -4%[8.59 µM]
C[C@@H]1C=CCC(=O)N[C@@H](c2cccc(Br)c2)[C@H](C)C=CCC(=O)N[C@@H]1c1cccc(Br)c1 | -6%[8.59 µM] | ?
COc1ccc2c(c1)[C@@]1(OCCC=C[C@@H]1C)C(=O)N2CC=C(C)CCC=C(C)C | 23%[8.59 µM] | -10%[8.59 µM]
N#Cc1ccc2c(c1)C[C@]1(c3ccsc3)Oc3c(c(=O)oc4ccc(F)cc34)[C@@H]2O1 | -3%[8.59 µM] | 2%[8.59 µM]
CC[C@H](C)[C@@H]1NC(=O)[C@@H]2CSCCS(=O)(=O)N2C1=O | 5% | 19%
COCOc1c2c(c(OCOC)c3c(OCOC)cccc13)C(=NNS(=O)(=O)c1ccc(C)cc1)C1=C2CCCC1 | -22%[8.59 µM] | ?
CCN1C(=NCc2ccco2)N[C@@H](c2ccccc2)[C@H](C(=O)OC)[C@H]1C | -22%[8.59 µM] | 13%[8.59 µM]
CCc1cc2c(nc1CC)CCN(CCC(C)=NOC[C@H]1O[C@H](c3ccccc3)C=C[C@H]1Oc1ccc(OC)cc1)C2 | 2%[8.59 µM] | -25%[8.59 µM]
O[C@H]1CN(CC2CCCCC2)[C@@H](c2ccc(Cl)cc2)C[C@H]1n1cc(-c2ccc(F)cc2)nn1 | -7% | ?
CCCCCCCCCOc1ccc2[nH]cc(CCN)c2c1 | 35µM*! | 10µM*
CCn1c(-c2nonc2N)nc2c(C#CC(C)(C)O)ncc(OCC3CCNCC3)c21 | . | 1.8µM*
COC(=O)c1cc(CNC(=O)c2ccc3ncccc3c2)cc(NC(=O)c2ccccc2Cl)c1 | -14% | -12%
O=C1CCCC2=C1[C@H]1O[C@](CCCCN3C(=O)c4ccccc4C3=O)(Cc3c1ccc1ccccc31)O2 | -19%[8.59 µM] | -23%[8.59 µM]
CN(C)CCOC(c1ccccc1)c1ccccc1 | ? | 28µM*!
